Source: PMC7862700, “An all-to-all approach to the identification of sequence-specific readers for epigenetic DNA modifications on cytosine”

Experiments:
Assay in all cases: DAPPL (digital affinity profiling via proximity ligation, sequencing); 10 mM Tris-HCl pH 7.5, 50 mM NaCl, 1 mM DTT, 4% glycerol, room temperature, 30 min; GST-TFs on glutathione beads, 16-mer random dsDNA library, 0.1% formaldehyde crosslink after washing; high values mean tight binding
Conditions in all cases: protein: recombinant; tags: N-terminal GST; dsDNA, one strand shown
FLI1 = biological target: T1, FLI1 (Homo sapiens, UniProt Q01543 1-452)
T1 sequence: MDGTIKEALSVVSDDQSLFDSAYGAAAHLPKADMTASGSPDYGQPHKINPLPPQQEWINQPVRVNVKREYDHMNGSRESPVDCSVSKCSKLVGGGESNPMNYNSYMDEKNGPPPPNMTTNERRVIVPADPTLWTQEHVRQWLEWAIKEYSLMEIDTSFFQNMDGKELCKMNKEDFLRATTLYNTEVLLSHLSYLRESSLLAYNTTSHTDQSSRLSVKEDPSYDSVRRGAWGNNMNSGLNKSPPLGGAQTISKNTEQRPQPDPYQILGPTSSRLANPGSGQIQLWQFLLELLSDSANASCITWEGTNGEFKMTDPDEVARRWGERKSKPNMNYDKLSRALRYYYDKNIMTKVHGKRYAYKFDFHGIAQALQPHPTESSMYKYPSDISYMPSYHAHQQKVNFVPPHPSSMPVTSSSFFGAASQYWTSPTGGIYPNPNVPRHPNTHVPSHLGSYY
In short: (§1)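 Human transcription factors fused to GST were expressed in yeast, captured on glutathione beads, given DNA barcodes and pooled with a GST-only negative control. Pools were incubated with 200 nmole of a 16-mer random double-stranded DNA library in Tris/NaCl/DTT/glycerol buffer at room temperature for 30 min. They were then washed, crosslinked with 0.1% formaldehyde, proximity-ligated (BsaI/T4 ligase, 1 h, 37 °C), PCR-amplified and sequenced on an Illumina NextSeq500. Binding signal is each 6-mer's read frequency for a factor divided by its frequency for the GST control.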

GABPA = biological target: T2, GABPA (Homo sapiens, UniProt Q06546 1-454)
T2 sequence: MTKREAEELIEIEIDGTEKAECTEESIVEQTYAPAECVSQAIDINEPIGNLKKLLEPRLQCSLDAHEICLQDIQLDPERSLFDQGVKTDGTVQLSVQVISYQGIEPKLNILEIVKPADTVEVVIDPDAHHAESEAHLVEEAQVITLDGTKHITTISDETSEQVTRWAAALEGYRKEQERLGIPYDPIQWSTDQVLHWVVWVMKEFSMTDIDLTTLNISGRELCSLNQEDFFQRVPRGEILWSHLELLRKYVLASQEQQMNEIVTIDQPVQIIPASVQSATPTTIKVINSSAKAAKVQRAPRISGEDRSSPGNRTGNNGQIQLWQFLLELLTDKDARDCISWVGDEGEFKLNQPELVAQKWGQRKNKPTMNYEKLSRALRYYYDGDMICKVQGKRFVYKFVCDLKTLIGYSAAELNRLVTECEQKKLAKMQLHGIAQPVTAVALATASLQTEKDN
In short: as §1

ELF1 = ELF1 (Homo sapiens, UniProt P32519 1-619)
Chain of ELF1 (P32519 whole entry): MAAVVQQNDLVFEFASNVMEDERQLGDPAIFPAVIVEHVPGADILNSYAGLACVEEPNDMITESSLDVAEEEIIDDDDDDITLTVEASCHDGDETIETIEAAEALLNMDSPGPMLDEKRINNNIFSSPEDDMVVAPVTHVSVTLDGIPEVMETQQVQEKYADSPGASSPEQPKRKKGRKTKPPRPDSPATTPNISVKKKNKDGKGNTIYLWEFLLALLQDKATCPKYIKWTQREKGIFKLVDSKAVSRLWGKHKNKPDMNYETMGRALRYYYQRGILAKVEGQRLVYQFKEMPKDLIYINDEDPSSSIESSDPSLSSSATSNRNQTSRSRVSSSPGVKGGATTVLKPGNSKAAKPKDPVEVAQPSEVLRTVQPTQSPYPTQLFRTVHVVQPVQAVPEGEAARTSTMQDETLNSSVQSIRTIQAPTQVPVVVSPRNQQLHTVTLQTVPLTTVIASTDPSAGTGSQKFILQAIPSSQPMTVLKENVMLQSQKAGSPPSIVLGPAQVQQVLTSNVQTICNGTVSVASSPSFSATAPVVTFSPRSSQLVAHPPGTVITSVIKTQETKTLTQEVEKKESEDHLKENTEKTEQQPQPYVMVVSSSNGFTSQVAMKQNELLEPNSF
In short: as §1

EHF = biological target: T3, EHF (Homo sapiens, UniProt Q9NZC4 1-300)
T3 sequence: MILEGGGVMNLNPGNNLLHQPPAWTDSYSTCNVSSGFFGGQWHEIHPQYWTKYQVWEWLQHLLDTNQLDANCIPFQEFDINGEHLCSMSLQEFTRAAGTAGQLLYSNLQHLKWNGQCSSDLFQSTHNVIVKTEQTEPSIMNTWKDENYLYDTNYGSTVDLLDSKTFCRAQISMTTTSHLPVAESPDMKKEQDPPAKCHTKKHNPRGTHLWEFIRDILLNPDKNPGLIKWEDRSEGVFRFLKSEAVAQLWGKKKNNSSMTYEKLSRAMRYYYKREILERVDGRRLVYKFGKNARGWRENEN
In short: as §1

SPIB = SPIB (Homo sapiens, UniProt Q01892 1-262)
Chain of SPIB (Q01892 whole entry): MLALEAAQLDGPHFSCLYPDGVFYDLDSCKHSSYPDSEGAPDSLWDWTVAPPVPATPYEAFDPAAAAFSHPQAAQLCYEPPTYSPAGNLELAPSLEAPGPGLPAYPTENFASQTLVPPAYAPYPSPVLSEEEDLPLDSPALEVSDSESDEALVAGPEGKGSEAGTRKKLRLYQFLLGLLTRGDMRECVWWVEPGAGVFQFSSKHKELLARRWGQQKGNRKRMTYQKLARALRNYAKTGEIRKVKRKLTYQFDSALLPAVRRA
In short: as §1

ELK3 = biological target: T4, ELK3 (Homo sapiens, UniProt P41970 1-407)
T4 sequence: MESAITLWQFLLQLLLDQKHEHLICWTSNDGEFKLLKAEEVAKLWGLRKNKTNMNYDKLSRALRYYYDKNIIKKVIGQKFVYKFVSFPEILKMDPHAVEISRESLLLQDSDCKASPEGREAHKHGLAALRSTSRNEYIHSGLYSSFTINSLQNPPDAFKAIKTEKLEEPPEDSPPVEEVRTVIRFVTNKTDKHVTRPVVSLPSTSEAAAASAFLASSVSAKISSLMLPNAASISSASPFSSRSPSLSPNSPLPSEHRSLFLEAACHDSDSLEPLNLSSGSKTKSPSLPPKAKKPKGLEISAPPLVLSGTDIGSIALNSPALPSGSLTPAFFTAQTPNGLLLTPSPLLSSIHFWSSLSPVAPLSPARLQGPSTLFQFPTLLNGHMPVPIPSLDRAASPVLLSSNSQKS
In short: as §1

SPIC = biological target: T5, SPIC (Homo sapiens, UniProt Q8N5J4 1-248)
T5 sequence: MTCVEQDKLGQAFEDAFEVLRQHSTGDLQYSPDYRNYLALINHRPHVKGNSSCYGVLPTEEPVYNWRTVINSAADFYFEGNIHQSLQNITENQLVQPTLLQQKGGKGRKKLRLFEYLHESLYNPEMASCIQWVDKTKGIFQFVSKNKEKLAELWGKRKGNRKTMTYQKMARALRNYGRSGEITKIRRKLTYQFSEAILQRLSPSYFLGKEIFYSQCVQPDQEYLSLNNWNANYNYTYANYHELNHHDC
In short: as §1

ELF4 = ELF4 (Homo sapiens, UniProt Q99607 1-663)
Chain of ELF4 (Q99607 whole entry): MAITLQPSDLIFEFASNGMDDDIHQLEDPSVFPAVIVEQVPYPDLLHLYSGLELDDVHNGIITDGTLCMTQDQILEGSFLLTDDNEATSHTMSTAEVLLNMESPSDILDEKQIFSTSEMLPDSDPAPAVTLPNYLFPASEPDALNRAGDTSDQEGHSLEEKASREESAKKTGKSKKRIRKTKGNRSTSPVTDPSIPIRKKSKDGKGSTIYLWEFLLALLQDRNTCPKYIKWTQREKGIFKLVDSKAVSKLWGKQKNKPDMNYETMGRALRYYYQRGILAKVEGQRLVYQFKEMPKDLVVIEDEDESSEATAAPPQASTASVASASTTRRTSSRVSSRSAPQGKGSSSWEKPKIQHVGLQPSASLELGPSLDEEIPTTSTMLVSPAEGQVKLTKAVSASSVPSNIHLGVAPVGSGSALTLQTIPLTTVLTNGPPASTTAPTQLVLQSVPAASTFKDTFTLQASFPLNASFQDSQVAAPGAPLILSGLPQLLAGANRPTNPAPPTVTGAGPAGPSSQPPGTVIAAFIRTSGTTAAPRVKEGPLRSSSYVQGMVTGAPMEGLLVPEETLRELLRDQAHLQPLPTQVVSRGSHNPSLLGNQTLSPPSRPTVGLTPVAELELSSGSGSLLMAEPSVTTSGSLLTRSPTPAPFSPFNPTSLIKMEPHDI
In short: as §1

ELK4 = biological target: T6, ELK4 (Homo sapiens, UniProt P28324-2 1-405)
T6 sequence: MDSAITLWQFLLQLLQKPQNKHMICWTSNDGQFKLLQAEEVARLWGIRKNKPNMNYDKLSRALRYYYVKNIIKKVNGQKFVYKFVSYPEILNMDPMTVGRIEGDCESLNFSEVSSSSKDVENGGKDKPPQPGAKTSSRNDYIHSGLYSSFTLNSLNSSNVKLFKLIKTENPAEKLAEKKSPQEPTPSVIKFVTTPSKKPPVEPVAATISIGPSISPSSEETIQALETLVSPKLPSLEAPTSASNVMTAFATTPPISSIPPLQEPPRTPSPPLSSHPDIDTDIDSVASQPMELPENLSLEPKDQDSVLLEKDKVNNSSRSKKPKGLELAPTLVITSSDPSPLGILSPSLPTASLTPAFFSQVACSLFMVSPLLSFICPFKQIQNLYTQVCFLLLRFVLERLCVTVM
In short: as §1

ETV2 = biological target: T7, ETV2 (Homo sapiens, UniProt O00321 1-342)
T7 sequence: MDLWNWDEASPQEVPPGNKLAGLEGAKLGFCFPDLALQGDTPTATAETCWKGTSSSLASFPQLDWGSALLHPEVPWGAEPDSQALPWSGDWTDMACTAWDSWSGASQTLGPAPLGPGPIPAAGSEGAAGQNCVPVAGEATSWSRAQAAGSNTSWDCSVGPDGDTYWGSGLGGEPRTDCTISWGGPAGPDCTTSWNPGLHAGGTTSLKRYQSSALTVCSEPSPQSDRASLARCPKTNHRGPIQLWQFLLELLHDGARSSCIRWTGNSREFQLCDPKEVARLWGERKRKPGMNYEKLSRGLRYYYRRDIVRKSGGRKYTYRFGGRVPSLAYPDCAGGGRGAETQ
In short: as §1

ELF3 = biological target: T8, ELF3 (Homo sapiens, UniProt P78545 1-371)
T8 sequence: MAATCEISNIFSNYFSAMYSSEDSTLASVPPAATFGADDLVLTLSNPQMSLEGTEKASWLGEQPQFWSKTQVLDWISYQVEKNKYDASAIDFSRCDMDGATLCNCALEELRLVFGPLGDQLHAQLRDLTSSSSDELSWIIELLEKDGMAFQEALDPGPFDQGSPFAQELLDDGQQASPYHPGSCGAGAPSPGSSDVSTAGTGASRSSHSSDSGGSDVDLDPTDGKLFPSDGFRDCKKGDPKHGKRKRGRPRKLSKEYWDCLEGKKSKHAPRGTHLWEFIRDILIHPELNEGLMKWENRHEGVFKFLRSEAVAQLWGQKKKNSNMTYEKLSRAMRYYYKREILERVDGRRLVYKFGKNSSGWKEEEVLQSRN
In short: as §1

ETV1 = ETV1 (Homo sapiens, UniProt P50549 1-477)
Chain of ETV1 (P50549 whole entry): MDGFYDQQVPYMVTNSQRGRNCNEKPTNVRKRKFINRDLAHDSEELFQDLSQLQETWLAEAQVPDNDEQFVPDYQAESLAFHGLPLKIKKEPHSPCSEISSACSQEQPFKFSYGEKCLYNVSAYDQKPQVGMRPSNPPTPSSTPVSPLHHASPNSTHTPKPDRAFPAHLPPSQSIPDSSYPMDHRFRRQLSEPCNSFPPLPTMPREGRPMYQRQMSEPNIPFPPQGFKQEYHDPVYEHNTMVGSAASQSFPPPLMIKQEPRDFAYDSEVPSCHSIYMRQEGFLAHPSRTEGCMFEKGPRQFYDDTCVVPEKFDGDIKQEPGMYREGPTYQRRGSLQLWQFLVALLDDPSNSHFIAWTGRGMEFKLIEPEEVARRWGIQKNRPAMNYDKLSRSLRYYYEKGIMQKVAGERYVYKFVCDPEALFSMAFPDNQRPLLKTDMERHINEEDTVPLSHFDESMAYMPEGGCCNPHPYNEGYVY
In short: as §1

ERF = biological target: T9, ERF (Homo sapiens, UniProt P50548 1-548)
T9 sequence: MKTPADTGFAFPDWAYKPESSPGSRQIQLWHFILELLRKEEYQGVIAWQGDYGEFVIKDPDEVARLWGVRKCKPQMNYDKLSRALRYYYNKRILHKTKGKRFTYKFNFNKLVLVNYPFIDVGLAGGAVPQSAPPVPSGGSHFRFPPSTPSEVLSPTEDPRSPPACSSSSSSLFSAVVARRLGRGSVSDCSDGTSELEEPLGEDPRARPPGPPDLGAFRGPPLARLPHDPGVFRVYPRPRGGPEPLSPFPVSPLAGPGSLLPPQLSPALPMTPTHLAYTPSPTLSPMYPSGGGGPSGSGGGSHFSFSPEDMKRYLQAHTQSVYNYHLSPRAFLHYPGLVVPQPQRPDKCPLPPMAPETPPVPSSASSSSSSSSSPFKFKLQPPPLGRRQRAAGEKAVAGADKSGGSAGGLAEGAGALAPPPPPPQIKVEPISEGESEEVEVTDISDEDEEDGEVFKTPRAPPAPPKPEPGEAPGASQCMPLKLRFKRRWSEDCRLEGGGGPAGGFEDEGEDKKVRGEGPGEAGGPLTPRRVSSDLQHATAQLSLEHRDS
In short: as §1

ETV3L = biological target: T10, ETV3L (Homo sapiens, UniProt Q6ZN32 1-361)
T10 sequence: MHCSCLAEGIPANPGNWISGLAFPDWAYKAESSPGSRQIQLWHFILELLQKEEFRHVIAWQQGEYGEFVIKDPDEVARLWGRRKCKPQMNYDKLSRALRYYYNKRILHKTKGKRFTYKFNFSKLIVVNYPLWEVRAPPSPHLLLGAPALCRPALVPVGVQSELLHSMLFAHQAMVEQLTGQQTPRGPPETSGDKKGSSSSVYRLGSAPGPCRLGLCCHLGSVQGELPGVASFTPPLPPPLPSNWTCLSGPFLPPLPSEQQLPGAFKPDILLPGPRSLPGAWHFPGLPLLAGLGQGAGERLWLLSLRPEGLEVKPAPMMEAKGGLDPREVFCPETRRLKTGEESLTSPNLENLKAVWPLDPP
In short: as §1

ETS2 = biological target: T11, ETS2 (Homo sapiens, UniProt P15036 1-469)
T11 sequence: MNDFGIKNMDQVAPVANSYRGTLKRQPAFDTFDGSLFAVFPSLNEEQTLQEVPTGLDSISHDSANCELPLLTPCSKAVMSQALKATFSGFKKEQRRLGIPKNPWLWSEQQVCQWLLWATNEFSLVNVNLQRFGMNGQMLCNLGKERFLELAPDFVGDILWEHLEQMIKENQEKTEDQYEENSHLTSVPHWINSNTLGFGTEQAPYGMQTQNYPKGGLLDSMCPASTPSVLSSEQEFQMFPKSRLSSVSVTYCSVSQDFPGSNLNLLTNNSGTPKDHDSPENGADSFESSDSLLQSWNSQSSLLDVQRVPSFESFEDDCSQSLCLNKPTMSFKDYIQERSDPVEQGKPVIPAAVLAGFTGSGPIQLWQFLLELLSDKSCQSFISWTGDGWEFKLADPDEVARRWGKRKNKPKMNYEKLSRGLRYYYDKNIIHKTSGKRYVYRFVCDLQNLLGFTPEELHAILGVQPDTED
In short: as §1

ETV7 = biological target: T12, ETV7 (Homo sapiens, UniProt Q9Y603 1-341)
T12 sequence: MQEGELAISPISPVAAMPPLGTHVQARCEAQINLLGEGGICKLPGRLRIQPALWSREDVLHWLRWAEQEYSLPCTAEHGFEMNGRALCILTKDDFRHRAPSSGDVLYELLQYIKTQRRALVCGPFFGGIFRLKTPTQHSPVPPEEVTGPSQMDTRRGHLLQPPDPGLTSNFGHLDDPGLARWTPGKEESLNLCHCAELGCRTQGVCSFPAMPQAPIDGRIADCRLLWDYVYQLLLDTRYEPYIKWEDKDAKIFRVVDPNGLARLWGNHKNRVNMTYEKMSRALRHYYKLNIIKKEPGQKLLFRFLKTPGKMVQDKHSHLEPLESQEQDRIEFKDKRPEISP
In short: as §1

## GCTAGT
FLI1
  binding signal: 1.1 fold enrichment (6-mer frequency, TF over GST control)
GABPA
  binding signal: 1.06 fold enrichment (6-mer frequency, TF over GST control)
ELF1
  binding signal: 1.16 fold enrichment (6-mer frequency, TF over GST control)
EHF
  binding signal: 1.08 fold enrichment (6-mer frequency, TF over GST control)
SPIB
  binding signal: 1.09 fold enrichment (6-mer frequency, TF over GST control)
ELK3
  binding signal: 1.11 fold enrichment (6-mer frequency, TF over GST control)
SPIC
  binding signal: 1.2 fold enrichment (6-mer frequency, TF over GST control)
ELF4
  binding signal: 1.05 fold enrichment (6-mer frequency, TF over GST control)
ELK4
  binding signal: 1.07 fold enrichment (6-mer frequency, TF over GST control)
ETV2
  binding signal: 1.07 fold enrichment (6-mer frequency, TF over GST control)
ELF3
  binding signal: 1.04 fold enrichment (6-mer frequency, TF over GST control)
ETV1
  binding signal: 1.02 fold enrichment (6-mer frequency, TF over GST control)
ERF
  binding signal: 1.01 fold enrichment (6-mer frequency, TF over GST control)
ETV3L
  binding signal: 1 fold enrichment (6-mer frequency, TF over GST control)
ETS2
  binding signal: 1.07 fold enrichment (6-mer frequency, TF over GST control)
ETV7
  binding signal: 1.13 fold enrichment (6-mer frequency, TF over GST control)
